aSyn UTR act: Activators via SNCA 5'UTR binding, MLPCN | alpha-synuclein 5'UTR reporter, activators screen | activity score, % (tested at 7.5 µM), hits read low | actives 7.1% (n = 300,000); in the data active = activity score below about -60%
Starred values were filed as active, the others as inactive. Not all results are given here.

SMILES | aSyn UTR act
COc1ccc(-n2c(C)cc(/C=C3\C(=O)NN(c4ccccc4)C3=O)c2C)cc1 | -113*
O=C(Nc1nc(-c2cccnc2)cs1)c1cccc([N+](=O)[O-])c1 | -84*
Cc1ccc(C(=O)CCC(=O)Nc2ccccc2F)cc1 | -98*
Cc1ccc(NC2=C(N3CCOCC3)C(=O)c3ccccc3C2=O)cc1 | -84*
N=c1n(Cc2ccccc2)c2ccccc2n1CC(O)COc1ccc(Cl)cc1Cl (stereo not drawn) | 90
COCCCNC(=S)NNC(=O)C1CC1c1ccc(C(C)(C)C)cc1 (stereo not drawn) | -100*
CCN(CC)CCn1c(NC(=O)c2ccc(C)cc2)nc2ccccc21 | -65*
Fc1ccc(-c2csc(N3CCSCC3)n2)cc1 | -63*
Cc1ccc2cc(/C=N/Nc3nc4ccccc4[nH]3)c(Cl)nc2c1 | -111*
CCOC(=O)c1cccc(NC(=O)/C=C/c2ccc3c(c2)OCO3)c1 | 106
Cc1cccc(NC(=O)NCc2ccc3c(c2)OCO3)c1 | -67*
O=[N+]([O-])c1ccc(N/N=C/c2ccccc2O)cc1 | -165*
COc1ccc(OCc2cc(C(=O)N3CCSCC3)no2)c(Cl)c1 | -108*
Cc1ccc(C(=O)Nc2cnc3ccccc3c2)cc1 | 103
NC(=O)c1ccsc1NC(=O)CCc1ccccc1 | -153*
CCc1nnc(NC(=O)c2ccc3ccccc3n2)s1 | -196*
Cc1ccc(NC(=O)c2cccnc2)cc1C | -104*
COc1cc(-c2cc(=O)c3c(O)cc(O)cc3o2)ccc1O | -79*
CCCOc1ccc(-c2nnc(-c3ccco3)o2)cc1 | 65
COc1cccc2cc(C(=O)c3ccccc3)oc12 | -132*
CC(/C=N/Nc1nc(C)cc(C)n1)=C\c1ccc(C(C)C)cc1 | -153*
Cc1cc(C(=O)OCC(=O)NCc2ccco2)c(C)n1-c1ccc(F)cc1 | 80
O=[N+]([O-])c1cnc(Nc2ccc(Cl)cn2)c([N+](=O)[O-])c1 | -129*
COC(=O)CCC(=O)NC(=S)Nc1sc(C)c(C)c1C(N)=O | 90
CCCCOC(=O)Nc1cccc(Cl)c1C | -104*
SMILES | aSyn UTR act
O=C(Nc1ccccc1)[C@@H]1[C@@H]2C(=O)N(c3ccc(F)cc3)C(=O)[C@@H]2[C@H]2C=CC=NN21 | -68*
O=C(CCN1CCC(c2cccs2)=N1)c1cccs1 | -94*
CCOC(=O)c1cccc(NC(=O)c2ccc3c(c2)OCO3)c1 | -126*
N#Cc1ccccc1OCC(=O)NC(=O)NCc1ccco1 | -83*
Cc1ccc(-n2nc3ccc(NC(=S)NC(=O)/C=C/c4ccco4)cc3n2)cc1 | -96*
CC(C)CNC(=O)C1CCN(Cc2ccc(OCc3ccccc3)cc2)CC1 | -95*
O=C(Nc1ccc(Cl)cc1)c1csc(Cc2ccccc2)n1 | -72*
O=C(Nc1nnc(-c2ccccc2Cl)o1)c1cccnc1 | -94*
COC(=O)c1sc(NC(=S)NC(=O)c2ccccc2F)nc1C | -152*
CCCOC1CCCN(C(=O)CCc2nnc(Cc3cccc(C)c3)o2)C1 (stereo not drawn) | -164*
Cc1ccc(N2NC(C)(c3cccs3)NC2=S)cc1 (stereo not drawn) | -151*
c1ccc(-c2onc(-c3ccco3)c2-c2ccc3[nH]ccc3c2)cc1 | -65*
CSCC(=O)N1CCC(n2nccc2NC(=O)c2ccc3c(c2)OCO3)CC1 | -110*
COC(=O)c1sc(NC(=O)/C=C/c2ccccc2Cl)nc1C | -87*
COc1cccc(-c2nc(-c3ccccn3)no2)c1OC | -219*
O=C(NCc1cccnc1)c1ccc(-c2ccccc2[N+](=O)[O-])o1 | -64*
Cc1ccc(Nc2ncnc3sc(C)c(C)c23)cc1 | -182*
Cc1ccc2c(CN3CCC(C)CC3)cc(=O)oc2c1C | -126*
C#CCn1c(=NC(=O)c2ccc(Br)s2)sc2cccc(OC)c21 | -113*
COc1cc(C(=O)N/N=C(\c2ccccc2)c2ccccn2)cc(OC)c1OC | 81
COc1ccc(OCc2cc(C(=O)N3C[C@H]4CC[C@H]3C4)no2)c(Cl)c1 | -82*
Cc1oc2c(c1C(=O)O)C(=O)c1ccccc1C2=O | -62*
COc1ccc2nc(NCc3cccnc3)sc2c1 | -75*
Cc1ccc(-n2[nH]c(C)c(C=NCc3ccncc3)c2=O)cc1 | -65*
COc1cc2c(cc1NC(=O)C(C)OC(=O)/C=C/c1ccc(OC(F)F)cc1)oc1ccccc12 (stereo not drawn) | -150*
SMILES | aSyn UTR act
COc1ccc(/C=N/NC(=O)c2ccoc2C)cc1OC | -73*
Cc1nn(C)c(C(=O)NNC(=S)Nc2ccc(Cl)cc2)c1[N+](=O)[O-] | -71*
COc1ccc(NC(=O)c2cc(-c3ccccc3)on2)cc1 | -77*
Cc1cc(Cl)ccc1OCC(=O)Nc1ccccc1CO | -81*
CSc1ccccc1OCc1cc(C(=O)N2CCCC2c2nonc2C)no1 (stereo not drawn) | -144*
COc1ccc2c(Cn3cnc4cc([N+](=O)[O-])ccc4c3=O)cc(=O)oc2c1 | 72

Compound activity (PubChem)
